Experimental data from PubChem BioAssay.
The source made the active and inactive calls.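 Rule for the calls, unless noted: active = NADPH fluorescence slope more negative than the mean of all samples by about 3 SD, 99.7% confidence; inactive = the rest.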

What was measured:
[1] = inhibitors of TNFa-induced NFkB p65 translocation, primary screen, imaging, HUVEC, MLSMR starter and 10KST1 sets (AID 438;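 active = inhibition above 20% together with a positive visual image hit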;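 note: compound added about 3h40 before a 20 min TNFalpha stimulation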;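 for inhibition: signal is the nuclear over cytoplasmic p65 intensity ratio per well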); conditions: HUVEC TNFa-induced p65 nuclear translocation; cell count: measured here: nuclei count (cytotoxicity indicator), at 2.08 µM; inhibition: at 2 µM, stronger effect = higher value, 0% TNFa-plus-vehicle, 100% no-TNFa wells
[2] = inhibitors of mutant huntingtin aggregation, primary screen, imaging, exon1htt(103Q)mCFP cells, high-content imaging (AID 483;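 active = visual image review flags a hit and inhibition of aggregation exceeds 20%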;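 note: compound exposure lasted 3 days before fixation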;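 for nuclei count: percent of the per-plate median nuclei count of sample wells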); conditions: exon1htt(103Q)mCFP cell line, aggregate imaging, at 2 µM; inhibition of aggregation: stronger effect = higher value; nuclei count: measured here: cell count, toxicity
[3] = inhibitors of E-selectin induction by TNFa, primary screen, imaging, HUVEC, immunofluorescence, MLSMR starter and 10KST1 sets (AID 487;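 active = visually confirmed hit in the image check and inhibition above 20%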;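 for inhibition: signal is fraction of cell area covered by stained E-selectin grains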;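 for nuclei count: 100% = median nuclei count of all wells on the same plate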); conditions: HUVEC TNFalpha-induced E-selectin immunofluorescence imaging, at 2 µM; inhibition: stronger effect = higher value; nuclei count: measured here: cell number, toxicity
[4] = molecular target: Voltage-gated potassium channel subunit beta-2 (Rattus norvegicus) (UniProt P62483); test: KvBeta enzyme negative modulators, primary screen, biochemical, NADPH fluorescence (AID 622;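 active = fluorescence slope higher than the sample average by over 3 SD, cut at about -0.22 in these data, passing the limit was not always enough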;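 note: slope of raw intensity against log time taken from 70 to 1610 s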); conditions: recombinant KvBeta, 4-cyanobenzaldehyde reduction, at 10 µM, stronger effect = higher value
[5] = molecular target: Voltage-gated potassium channel subunit beta-2 (Rattus norvegicus) (UniProt P62483); test: KvBeta positive modulators, primary screen, biochemical, NADPH fluorescence (AID 623); conditions: Recombinant KvBeta, NADPH fluorescence decrease slope, 10 min; at 10 µM; stronger effect = lower value;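 note: fluorescence intensity change per second fitted from 20 to 320 s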
[6] = molecular target: Alpha-2C adrenergic receptor (Homo sapiens) (UniProt P18825); test: modulators of alpha2C/GIRK thallium flux, primary screen, cell-based, HEK293 alpha2C/GIRK1/2 (AID 624;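 active = fluorescence slope after compound addition differing from the mean of all screened samples at 99.7% confidence, in either direction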;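 note: slope of fluorescence ratio to pre-addition baseline per second over 15 to 24 s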); conditions: thallium flux BTC fluorescence, at 10 µM, actives lie on both sides
[7] = inhibitors of Sendai virus-induced IRF3 signaling, primary screen, TLR/RLR signaling modifier project, cell-based, Sendai virus stimulus, luciferase, 10K MLSCN set (AID 602276;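 active = inhibition at or above 50% at 10 µM; inactive = inhibition below 50%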;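 note: firefly luciferase from ISG56 promoter only with Renilla not read in this screen; 0% = Sendai virus plus DMSO and 100% = medium plus DMSO without virus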); conditions: HEK293 RL24 IRF3 luciferase reporter, at 10 µM, stronger effect = higher value
[8] = inhibitors of poly I:C-induced TLR3 signaling, primary screen, cell-based, poly I:C stimulus, luciferase, 10K MLSCN set (AID 602277;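 active = inhibition of the reporter signal at or above 50%; inactive = inhibition below 50%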); conditions: HEK293-TLR3 RL24 IRF3 luciferase reporter, at 10 µM, stronger effect = higher value

Voltage-gated potassium channel subunit beta-2 (Rattus norvegicus), sequence (P62483 whole entry, looked up): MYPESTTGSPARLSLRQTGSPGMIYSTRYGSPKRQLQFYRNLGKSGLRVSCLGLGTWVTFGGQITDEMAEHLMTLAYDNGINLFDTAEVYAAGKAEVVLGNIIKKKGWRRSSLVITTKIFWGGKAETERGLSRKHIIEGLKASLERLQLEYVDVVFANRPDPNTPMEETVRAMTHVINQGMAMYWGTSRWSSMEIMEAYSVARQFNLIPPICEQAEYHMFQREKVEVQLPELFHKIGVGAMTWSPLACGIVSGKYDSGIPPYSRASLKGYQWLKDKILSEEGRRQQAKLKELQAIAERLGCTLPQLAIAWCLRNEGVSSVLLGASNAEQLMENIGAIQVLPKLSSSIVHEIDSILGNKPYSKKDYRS
Alpha-2C adrenergic receptor (Homo sapiens), sequence (P18825 whole entry, looked up): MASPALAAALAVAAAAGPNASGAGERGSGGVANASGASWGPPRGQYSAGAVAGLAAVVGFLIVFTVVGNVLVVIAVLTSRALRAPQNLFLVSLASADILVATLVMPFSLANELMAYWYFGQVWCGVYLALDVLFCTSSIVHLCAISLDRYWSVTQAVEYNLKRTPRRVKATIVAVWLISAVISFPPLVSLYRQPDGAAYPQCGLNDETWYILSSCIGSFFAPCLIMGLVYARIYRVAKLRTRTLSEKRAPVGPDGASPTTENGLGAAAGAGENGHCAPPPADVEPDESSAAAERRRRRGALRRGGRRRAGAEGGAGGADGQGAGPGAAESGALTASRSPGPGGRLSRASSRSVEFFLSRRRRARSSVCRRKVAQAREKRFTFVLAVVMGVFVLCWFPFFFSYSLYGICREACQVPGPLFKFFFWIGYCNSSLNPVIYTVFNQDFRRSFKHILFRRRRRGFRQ

Row | Structure (SMILES) | cell count [1] | inhibition [1] | inhibition of aggregation [2] | nuclei count [2] | inhibition [3] | nuclei count [3] | fluorescence slope [4] | NADPH fluorescence slope [5] | slope [6] | inhibition [7] | inhibition [8]
1 | COC(=O)c1ccc(-c2ccco2)n1Cc1nc(-c2ccc(OC)c(OC)c2)oc1C | 470 | -0.5% (inactive) | 19% (inactive) | 113% | -28% (inactive) | 93.4% | -0.308 (inactive) | -4.8e-05 (inactive) | 0.00465 (inactive) | 12.2% (inactive) | -0.464% (inactive)
2 | Cn1c(=O)c2c(nc(CN3CCOCC3)n2CC(O)CO)n(C)c1=O (centres undefined) | 474 | 44.4% (active) | 19.2% (inactive) | 103% | 10.6% (inactive) | 110% | -0.427 (inactive) | -2.2e-05 (inactive) | 0.00587 (inactive) | 14.2% (inactive) | 23.9% (inactive)
3 | Cc1ccc(Cl)cc1N1CCN(C(=O)C2CCCN(S(=O)(=O)c3cnc[nH]3)C2)CC1 (centres undefined) | 563 | 10.1% (inactive) | -1.2% (inactive) | 102% | -74.4% (inactive) | 126% | -0.532 (inactive) | -2.9e-05 (inactive) | 0.00714 (inactive) | -6.79% (inactive) | 3.89% (inactive)
4 | O=C(CCc1nc2ccccc2[nH]1)Nc1ccc2c(c1)OCO2 | 310 | -9.6% (inactive) | 23.8% (inactive) | 111% | -68.2% (inactive) | 111% | -0.347 (inactive) | 1.4e-05 (inactive) | 0.00426 (inactive) | -10.7% (inactive) | -26.2% (inactive)
5 | Cc1ccc(-c2noc(CCC(=O)NCCc3ccccc3Cl)n2)cc1 | 287 | -1.2% (inactive) | 19.9% (inactive) | 91% | 5.2% (inactive) | 88.4% | -0.409 (inactive) | -3.6e-05 (inactive) | 0.00258 (inactive) | 10.3% (inactive) | 21.8% (inactive)
6 | CCC1Oc2ccc(C)cc2N(CC(=O)NCCCN2CCCCC2CC)C1=O (centres undefined) | 651 | -3.9% (inactive) | 26.7% (inactive) | 109% | -34.9% (inactive) | 101% | -0.41 (inactive) | 2.7e-05 (inactive) | 0.0055 (inactive) | 16.8% (inactive) | 38.8% (inactive)
7 | CCCCn1nnc(NC(=O)c2cc3ccccc3o2)n1 | 615 | 2.2% (inactive) | 3.5% (inactive) | 106% | -13.4% (inactive) | 90.8% | -0.468 (inactive) | 1.2e-05 (inactive) | 0.00257 (inactive) | -19% (inactive) | -27.4% (inactive)
8 | CCCOc1ccc(NC2=CC(=O)CC(C)(C)C2)cc1 | 342 | 3.8% (inactive) | -7.1% (inactive) | 119% | -89.3% (inactive) | 117% | -0.405 (inactive) | -4.9e-05 (inactive) | 0.00457 (inactive) | -1.23% (inactive) | -12.8% (inactive)
9 | O=C(NCc1ccc2c(c1)OCO2)c1cccc2c1C(=O)N(C1CCCCC1)C2 | 570 | -5% (inactive) | -12.5% (inactive) | 108% | 3.2% (inactive) | 115% | -0.615 (inactive) | -1.7e-05 (inactive) | 0.00632 (inactive) | 8.65% (inactive) | 15.3% (inactive)
10 | CCSc1cc(C2C(C(=O)OC)=C(C)NC3=C2C(=O)CCC3)c(C)o1 (centres undefined) | 737 | -6.1% (inactive) | 8.4% (inactive) | 96.3% | -52.7% (inactive) | 129% | -0.593 (inactive) | -2.7e-05 (inactive) | 0.00339 (inactive) | 16.1% (inactive) | 22.6% (inactive)
11 | COc1ccc(-n2c(SCc3ccc(C#N)cc3)nnc2-c2ccccn2)cc1 | 692 | -5.8% (inactive) | -4.4% (inactive) | 105% | -18.8% (inactive) | 118% | -0.599 (inactive) | -3.8e-05 (inactive) | 0.00521 (inactive) | -1.12% (inactive) | 11.2% (inactive)
12 | CCOC(=O)C1CCN(c2c(N3CCCCCC3)c(=O)c2=O)CC1 | 897 | -0.9% (inactive) | -6.8% (inactive) | 98.7% | -84.4% (inactive) | 112% | -0.581 (inactive) | -4.7e-05 (inactive) | 0.0057 (inactive) | 8.92% (inactive) | 28.8% (inactive)
13 | CCCCCc1c(C)nc(Nc2nc(C)c3cc(OC)ccc3n2)[nH]c1=O | 411 | 5% (inactive) | 7.6% (inactive) | 84.7% | 9.5% (inactive) | 98% | -0.598 (inactive) | 1.7e-05 (inactive) | 0.00896 (inactive) | 12.6% (inactive) | -6.69% (inactive)
14 | Cn1c(C(=O)Nc2ccc3c(c2)OCO3)cc2c(=O)n(C)c3ccccc3c21 | 683 | 7% (inactive) | -6.4% (inactive) | 104% | -20.2% (inactive) | 104% | -0.264 (inactive) | -2.8e-06 (inactive) | 0.00554 (inactive) | -13.1% (inactive) | -11.2% (inactive)
